Test results published in PubChem BioAssay AID504834 (National Center for Advancing Translational Sciences (NCATS), 2011).
Hit rate of the full screen: of about 320,000 compounds, about 22,000 (6.9%) were called active. Not shown: some 27% with an inconclusive outcome. The list comes from a sample in which actives are over-represented; it also holds similar structures and randomly drawn compounds. A number with no mark means an inactive call. Calls follow the shape of the dose curve; as a rule, active = well fitted inhibition curve with a large enough effect; inconclusive = small, poorly fitted or top-dose-only effect, or another doubt; inactive = no such curve, though single readings can be large or run the other way.

Experiment: Primary qHTS for delayed death inhibitors of the malarial parasite plastid, 96 hour incubation
Settings: P. falciparum luciferase reporter growth; series mostly up to 28.7 µM; activity change, negative = inhibition: at the top concentration
Outline: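 Two parasite generations (96 h, 37 C, 5% CO2) of compound exposure in infected erythrocytes (0.05% parasitemia, 2% hematocrit). Luciferase-reporter P. falciparum; decreased luminescence indicates inhibited growth, aimed at apicoplast-acting delayed death.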
% is scaled to controls: 0 for no effect and ±100 for the full control effect; potency is read from the fitted curve at half-maximal effect.

First: CN(C(=O)c1ccccn1)c1nnc(-c2ccccn2)s1
Second: CN(Cc1ccccc1)C(=O)COc1ccccc1
The “activity change, negative = inhibition” value of the first is lower: 0% for the first, 149% for the second.

First: CC(C)Oc1ccc(C(CC(=O)N2CCOCC2)C(C)C)cc1 (configuration not stated)
Second: CC(=O)Oc1ccc(-c2cccc(C(=O)N3CCCCC3)c2)cc1
The “activity change, negative = inhibition” value of the first is higher: 4.98% for the first, -15.3% for the second.

Going from `CC(=O)c1c(C)oc2ccc(NS(=O)(=O)c3ccc(C(=O)O)cc3)cc12` to `O=C(Nc1ccc(O)cc1)c1ccc(NC(=O)c2ccco2)cc1`, the “activity change, negative = inhibition” value rises from -28% to 14.7%.

Going from `COc1cc(/C=C/CO)cc(OC)c1O[C@@H]1O[C@H](CO)[C@@H](O)[C@H](O)[C@H]1O` to `CC(=O)NC1C(OCc2ccccc2)OC(COC(C)=O)C(OC(C)=O)C1OC(C)=O` (configuration not stated), the “activity change, negative = inhibition” value falls from -1.35% to -29.8%.

Compared with `Cn1cc(S(=O)(=O)Nc2ccc(Cl)cc2Cl)c(=O)n(C)c1=O`, `O=C(CN1CCOCC1)Nc1cc(Cl)ccc1Cl` is higher in “activity change, negative = inhibition” value: -1.94% for the first, 70.5% for the second.

First: Cc1ccc(N2CC(C(=O)NCCS(=O)(=O)N3CCN(c4ccccc4)CC3)CC2=O)cc1 (configuration not stated)
Second: COCCNC(=O)C1CCN(C(=O)C2CC(=O)N(c3ccc(C)cc3)C2)CC1 (configuration not stated)
The “activity change, negative = inhibition” value of the first is higher: 155% for the first, -12% for the second.

Compared with `Cc1nc(Cl)cc(N/N=C/c2ccccc2)n1`, `COc1ccc2nc(/N=C(\N)NC(=O)Nc3ccccc3)nc(C)c2c1` is lower in “activity change, negative = inhibition” value: 36% for the first, -14% for the second.

First: Cc1ccc(/C=C/C(=O)OCC(=O)Nc2cccnc2Cl)cc1
Second: Cc1ccc(NC(=O)COc2ccc(/C=C3/NC(=O)NC3=O)cc2)cc1
The “activity change, negative = inhibition” value of the first is lower: 28.3% for the first, 65.7% for the second.

Going from `CSCCC(NC(=O)COc1ccccc1)C(=O)OCCOc1ccc(F)cc1` (configuration not stated) to `O=c1ccc2cc(S(=O)(=O)NCCCc3ccccc3)ccc2[nH]1`, the “activity change, negative = inhibition” value rises from 13.2% to 37.4%.

Going from `O=C(NCC(=O)N1CCC2(CC1)NCCc1[nH]cnc12)c1ccc(Br)cc1` to `COc1ccccc1C(=O)NCCC(=O)NN1C(=O)NC2(CCCCC2)C1=O`, the “activity change, negative = inhibition” value falls from 39.1% to 0.363%.

Compared with `Cc1ccsc1C(=O)NC1CCCCC1C` (configuration not stated), `COc1cccc(CNC(=O)C2CC(=O)N(C3CCCCCCC3)C2)c1` (configuration not stated) is higher in “activity change, negative = inhibition” value: 8.49% for the first, 14.6% for the second.

Compared with `O=C(NCCCN1CCCCC1)C1CC(=O)N(CCc2ccccc2)C1` (configuration not stated), `COc1ccc(CN2CCCC(C(=O)N3CCCCC3)C2)cc1` (configuration not stated) is higher in “activity change, negative = inhibition” value: 0.338% for the first, 26.6% for the second.

First: Nc1nonc1-n1nnc(C(=O)N/N=C/C2CCCCC2)c1-c1ccccc1
Second: CC(C)c1c(C(=O)N/N=C/c2ccc(-c3ccccc3)cc2)nnn1-c1nonc1N
The “activity change, negative = inhibition” value of the first is higher: 12% for the first, -22.8% for the second.

Going from `CCOC(=O)N1CCN(C(=O)COc2ccc3oc4c(c3c2)CCCC4)CC1` to `O=C1CCCN1C(=O)COc1ccc([N+](=O)[O-])cc1`, the “activity change, negative = inhibition” value falls from -5.29% to -14.5%.

Compared with `COc1ccccc1CNC(=O)C1CCN(C(=O)[C@@H]2Cc3ccccc3CN2)CC1`, `COc1ccccc1CNC(=O)COC(=O)c1sc(C)nc1C` is lower in “activity change, negative = inhibition” value: 18.3% for the first, 7.8% for the second.

Going from `NC(=O)C1CCN(c2nc(-c3cccc(F)c3)cs2)CC1` to `Cc1nn(-c2ccccc2)c(C)c1C(=O)OCC(=O)NC(=O)NC1CCCCC1`, the “activity change, negative = inhibition” value falls from 18% to 5.23%.

Going from `Nc1nnc(SCC(=O)NCC(=O)Nc2ccc(F)c(F)c2F)s1` to `CCN(CC(=O)Nc1c(F)cccc1F)C(=O)c1ccc(Sc2nncn2C)c([N+](=O)[O-])c1`, the “activity change, negative = inhibition” value falls from 10.7% to -19.5%.

Compared with `CN(C)CCNC(=O)c1[nH]nc2c1CCc1ccccc1-2`, `CC(C)CCN1CCC(C)(NC(=O)c2ccccc2)C1=O` (configuration not stated) is higher in “activity change, negative = inhibition” value: -2.24% for the first, 56.1% for the second.

First: O=C(N/N=C/c1ccc(O)c2ccccc12)c1cccnc1
Second: Cc1ccc(OC(=O)c2cncc(Br)c2)c(C)c1
The “activity change, negative = inhibition” value of the first is higher: 51.5% for the first, 19.6% for the second.

Compared with `CN1C2CCC1CC(NC(=O)c1ccc([N+](=O)[O-])cc1)C2` (configuration not stated), `N/C(=N\OC(=O)COc1ccc([N+](=O)[O-])cc1)c1ccc(Br)cc1` is lower in “activity change, negative = inhibition” value: 24.1% for the first, 16.2% for the second.

First: Cc1cc(NC(=O)CCC(=O)N(Cc2ccccc2)C(C(=O)NC2CCCC2)c2ccc(C)o2)no1 (configuration not stated)
Second: C/C(=N\Nc1nc(Nc2ccccc2)nc(N2CCOCC2)n1)c1cccs1
The “activity change, negative = inhibition” value of the first is lower: -28.2% for the first, 20.1% for the second.

With `COC(=O)c1ccc2ccccc2c1OC1OC(CO)C(O)C(O)C1NC(C)=O` (configuration not stated) the Potency was 10.4 µM (active).
With `COCCCNC(=O)C1CC(=O)N(c2ccc(C)cc2)C1` (configuration not stated) the Potency was 11.7 µM (active).
With `O=C(NCCCN1CCCCCC1)C1CC(=O)N(C2CCCC2)C1` (configuration not stated) the Potency was 3.7 µM (active).
For `Nc1nonc1-n1nnc(C(=O)N/N=C/c2ccc(Cl)cc2)c1-c1ccc2c(c1)OCO2`, the Potency was 0.0657 µM (active).
With `C/C(CCC(=O)OC[C@H]1O[C@H](C#Cc2ccccc2)C=C[C@@H]1Oc1ccc(C)cc1)=N\OC[C@@H](O)[C@H]1O[C@@H]2OC(C)(C)O[C@@H]2[C@H]1O` the Potency was 13.1 µM (active).
In the case of `O=C(N/N=C/c1sc(N2CCCCC2)nc1-c1cccs1)c1cccnc1`, the Potency is reported as 2.08 µM (active).
With `Cc1nc(/N=C(\N)NC(=O)NC2CCCCC2)nc2ccccc12` the Potency was 3.29 µM (active).
With `CCOC(=O)COc1ccc([N+](=O)[O-])cc1` the Potency was 0.415 µM (active).
For `O=C(CSc1nc(Nc2ccccc2)nc(N2CCOCC2)n1)Nc1cc(Cl)ccc1O`, the Potency was 5.22 µM (active).

Work on `Cc1cc(/C=N/NC(=O)c2cccnc2)c(C)n1CC(C)C` yielded an activity change, negative = inhibition of 33.1% [at 5.75 µM].
